“And” between values parts separate entries of the source, which are not always exact repeats. Equal values may be shown once. The source made the active and inactive calls. Unless noted, calls come from the whole dose curve; as a rule, active = well fitted curve in the direction sought with a large enough effect in the repeat runs; inconclusive = weak or mixed curves; inactive = no such curve, though single readings can be large; an effect the other way counts as inactive or inconclusive.
Experiments:
Aromatase (Homo sapiens) = Aromatase (Homo sapiens) (UniProt P11511); experiment: qHTS assay to identify aromatase inhibitors (AID 743083); note: series mostly up to about 70 µM; nearly all actives have a fitted effect of over 55% in size
Sequence of Aromatase (Homo sapiens) (P11511 whole entry, looked up): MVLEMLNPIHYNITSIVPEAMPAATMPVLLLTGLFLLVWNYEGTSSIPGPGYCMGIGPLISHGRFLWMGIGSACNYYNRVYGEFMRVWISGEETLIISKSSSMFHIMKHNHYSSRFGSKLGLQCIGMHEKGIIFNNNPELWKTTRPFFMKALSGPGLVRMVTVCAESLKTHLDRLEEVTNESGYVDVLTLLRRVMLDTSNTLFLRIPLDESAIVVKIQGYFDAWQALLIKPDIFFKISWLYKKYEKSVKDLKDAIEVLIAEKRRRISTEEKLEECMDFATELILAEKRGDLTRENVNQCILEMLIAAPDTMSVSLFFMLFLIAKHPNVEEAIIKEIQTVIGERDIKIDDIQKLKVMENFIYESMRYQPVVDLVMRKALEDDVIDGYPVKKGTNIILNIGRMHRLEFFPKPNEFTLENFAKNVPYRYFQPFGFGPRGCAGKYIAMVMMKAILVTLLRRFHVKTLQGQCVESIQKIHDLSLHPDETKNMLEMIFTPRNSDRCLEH

[1] = target: Aryl hydrocarbon receptor (Homo sapiens) (UniProt P35869); experiment: qHTS assay to identify small molecule that activate the aryl hydrocarbon receptor (AhR) signaling pathway (AID 743085); note: nearly all actives have a fitted effect of over 15% in size; note: potency is the fitted concentration of half-maximal effect;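 for activation: HG2L7.5c1 human HepG2 liver cells with stably integrated DRE-driven firefly reporter; series mostly up to about 70 µM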
Sequence of Aryl hydrocarbon receptor (Homo sapiens) (P35869 whole entry, looked up): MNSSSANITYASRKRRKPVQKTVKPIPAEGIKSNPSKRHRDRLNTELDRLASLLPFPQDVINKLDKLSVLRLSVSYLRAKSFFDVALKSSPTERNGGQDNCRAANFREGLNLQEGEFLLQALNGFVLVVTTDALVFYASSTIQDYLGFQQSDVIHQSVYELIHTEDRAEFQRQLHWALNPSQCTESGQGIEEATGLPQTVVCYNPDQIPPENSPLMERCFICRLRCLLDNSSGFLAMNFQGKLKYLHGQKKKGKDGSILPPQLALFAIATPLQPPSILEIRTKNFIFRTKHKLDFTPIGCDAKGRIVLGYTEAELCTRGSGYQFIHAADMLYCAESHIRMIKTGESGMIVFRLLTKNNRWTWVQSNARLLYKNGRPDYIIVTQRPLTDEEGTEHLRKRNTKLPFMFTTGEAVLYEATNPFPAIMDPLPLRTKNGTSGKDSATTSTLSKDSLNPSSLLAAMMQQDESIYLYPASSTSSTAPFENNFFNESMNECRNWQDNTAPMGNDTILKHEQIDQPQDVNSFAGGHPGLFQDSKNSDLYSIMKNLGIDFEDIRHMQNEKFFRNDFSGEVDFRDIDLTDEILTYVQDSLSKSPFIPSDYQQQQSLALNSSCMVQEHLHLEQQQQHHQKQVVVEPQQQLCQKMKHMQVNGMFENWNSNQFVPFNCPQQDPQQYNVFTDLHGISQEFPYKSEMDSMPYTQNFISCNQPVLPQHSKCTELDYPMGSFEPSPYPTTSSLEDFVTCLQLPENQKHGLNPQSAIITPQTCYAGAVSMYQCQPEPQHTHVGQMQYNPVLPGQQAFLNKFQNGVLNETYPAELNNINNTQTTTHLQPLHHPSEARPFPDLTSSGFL
Method in brief: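 AhR agonist activity is inferred from enhanced light output of a DRE-controlled firefly luciferase reporter in HepG2 cells, measured with ONE-Glo following 24 h treatment at 37C.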

[2] = target: Acetylcholinesterase (Homo sapiens) (UniProt P22303); experiment: Acetylcholinesterase (AChE) small molecule antagonists: enzyme-based qHTS assay (AID 1347397; calls by dose curve; note: nearly all actives have a fitted effect of over 55% in size); conditions: Potency: AChE enzyme activity inhibition; outcome: AChE enzyme activity inhibition
Sequence of Acetylcholinesterase (Homo sapiens) (P22303 whole entry, looked up): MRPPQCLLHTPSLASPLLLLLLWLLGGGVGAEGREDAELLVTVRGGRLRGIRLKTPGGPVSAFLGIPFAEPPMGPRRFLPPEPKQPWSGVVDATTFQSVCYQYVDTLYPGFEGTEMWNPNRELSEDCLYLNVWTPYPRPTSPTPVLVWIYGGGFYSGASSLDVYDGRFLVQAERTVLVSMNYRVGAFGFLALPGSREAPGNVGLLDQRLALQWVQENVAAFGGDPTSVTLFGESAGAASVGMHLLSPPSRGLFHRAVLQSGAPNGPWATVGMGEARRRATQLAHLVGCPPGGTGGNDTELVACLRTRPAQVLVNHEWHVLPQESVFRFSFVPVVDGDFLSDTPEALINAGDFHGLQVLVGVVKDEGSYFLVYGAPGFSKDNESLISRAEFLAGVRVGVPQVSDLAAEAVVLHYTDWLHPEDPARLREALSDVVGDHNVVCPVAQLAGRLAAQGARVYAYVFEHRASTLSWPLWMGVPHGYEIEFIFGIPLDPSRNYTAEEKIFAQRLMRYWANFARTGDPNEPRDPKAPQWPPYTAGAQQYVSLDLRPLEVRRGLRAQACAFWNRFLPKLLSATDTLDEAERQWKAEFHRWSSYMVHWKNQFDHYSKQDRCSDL
Method in brief: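 Colorimetric DTNB read-out of thiocholine released from acetylthiocholine by recombinant human AChE (50 mU/mL as dispensed). Compounds were preincubated 30 min at RT before substrate/DTNB addition, with a 10 min RT reaction.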

[3] = target: Acetylcholinesterase (Homo sapiens) (UniProt P22303); experiment: Acetylcholinesterase (AChE) small molecule antagonists: fluorescence cell-based qHTS assay (AID 1347398; calls by dose curve; note: nearly all actives have a fitted effect of over 50% in size); conditions: Potency: AChE activity; outcome: AChE activity
Method in brief: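 SH-SY5Y, 2,000 cells/well, attached overnight; cmpd 30 min 37 C; acetylthiocholine/Thiolite Green cocktail 40 min RT; fluorescence Ex/Em 490/520 nm.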

[4] = target: Acetylcholinesterase (Homo sapiens) (UniProt P22303); experiment: Acetylcholinesterase (AChE) small molecule antagonists: enzyme-based qHTS assay with human liver microsomes (AID 1347399; calls by dose curve; note: nearly all actives have a fitted effect of over 60% in size); conditions: Potency: qHTS inhibition; outcome: qHTS inhibition
Method in brief: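 Recombinant human AChE (50 mU/mL in the enzyme mix) and human liver microsomes (0.25 mg/mL final) were preincubated with compound and NADPH (0.25 mg/mL final) for 30 min at 37 C. Acetylthiocholine/DTNB was then added; thiocholine was read colorimetrically after 10 min at room temperature.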

[5] = qHTS assay for small molecule agonists of the p53 signaling pathway (AID 651631; calls by dose curve; note: nearly all actives have a fitted effect of over 15% in size; note: potency is the fitted concentration of half-maximal effect)
Method in brief: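 We treat p53RE-bla HCT-116 cells with compounds for 16 h at 37 °C, add LiveBLAzer B/G FRET substrate for 2 h at room temperature, and measure fluorescence intensity.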

[6] = qHTS assay for small molecules that induce genotoxicity in human embryonic kidney cells expressing luciferase-tagged ATAD5 (AID 651632); note: nearly all actives have a fitted effect of over 15% in size
Method in brief: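 DMSO vehicle served as the control. HEK293T reporter cells, 16 hr at 37C, then 30 min Amplite at room temperature; ATAD5 induction is measured as luciferase activity.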

[7] = qHTS assay for small molecule agonists of the p53 signaling pathway - cell viability (AID 651633; calls by dose curve;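 note: p53RE-bla HCT reporter cells with a stable beta-lactamase p53 reporter; series mostly up to about 83 µM; nearly all actives have a fitted effect of over 30% in size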)
Method in brief: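 p53RE-bla cells were treated with compound for 16 hours at 37 C. Cytotoxicity was then measured as CellTiter-Glo luminescence after 30 min at room temperature.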

[8] = qHTS assay for small molecules that induce genotoxicity in human embryonic kidney cells expressing luciferase-tagged ATAD5 - cell viability (AID 651634; calls by dose curve; note: nearly all actives have a fitted effect of over 25% in size)
Method in brief: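 Here HEK293T cells with the ATAD5 luciferase reporter are incubated with test compounds for 15.5 hr, and cytotoxicity is then gauged by measuring protease activity in live cells using fluorescence.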

[9] = qHTS assay for small molecule disruptors of the mitochondrial membrane potential - cell viability (AID 720634; calls by dose curve;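 note: human HepG2 liver cancer cells; series mostly up to about 83 µM; nearly all actives have a fitted effect of over 20% in size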)
Method in brief: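 Viability of HepG2 cells is scored from ATP content by luminescence; cells are exposed to compound for 1 hr at 37 C and 5% CO2, then dosed with m-MPI dye before the CellTiter-Glo reagent.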

[10] = qHTS assay for small molecule disruptors of the mitochondrial membrane potential (AID 720635)
Method in brief: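 HepG2 cells exposed to compound 1 hr at 37C, then Mito-MPS dye 30 min. Ratio read of aggregate (540/590 nm) versus monomer (490/535 nm) fluorescence.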

[11] = qHTS assay to test for compound auto fluorescence at 535 nm (green) in HepG2 cells (AID 720675)
[12] = qHTS assay to test for compound auto fluorescence at 460 nm (blue) in HEK293 cells (AID 720678)
Method in brief: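 HEK293, 2,000 cells/well, 10% dialyzed FBS; attach 4-5 hr 37C; pin compound or DMSO; o/n 37C/5% CO2; fluorescence 405/460 nm; triamterene-equivalent units.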

[13] = qHTS assay to test for compound auto fluorescence at 590 nm (red) in HEK293 cells (AID 720679)
Method in brief: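 Intensity at 540nm excitation and 590nm emission is reported as Rose Bengal sodium-equivalent autofluorescence. Measurements followed overnight exposure (37C, 5% CO2) of HEK293 cells, 2,000 per well, to 23 nL compound.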

[14] = qHTS assay to test for compound auto fluorescence at 535 nm (green) in HEK293 cells (AID 720680)
[15] = qHTS assay to test for compound auto fluorescence at 535 nm (green) in HEK293 cell free culture (AID 720682)
Method in brief: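 Green-channel intensity (Ex/Em 485/535 nm) was recorded from compound-treated wells containing only DMEM with 10% FBS. Fluorescein provided the equivalency standard.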

[16] = qHTS assay to test for compound auto fluorescence at 590 nm (red) in HEK293 cell free culture (AID 720683)
Method in brief: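 Cell-free wells of DMEM with 10% FBS received compound, and intrinsic fluorescence was read at excitation/emission 540/590 nm. Values expressed as equivalence to Rose Bengal sodium.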

[17] = qHTS assay to test for compound auto fluorescence at 590 nm (red) in HepG2 cell free culture (AID 720684)
Method in brief: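 Rose Bengal sodium served as the reference for red signal. Test compounds were dispensed into serum-containing MEM (10% FBS) without cells, and plates were read at 540/590 nm.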

[18] = qHTS assay to test for compound auto fluorescence at 460 nm (blue) in HepG2 cell free culture (AID 720685)
Method in brief: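 Cell-free plates of MEM plus 10% FBS received 23 nL compound or DMSO vehicle; blue-channel (405/460 nm) intensity scored against triamterene as reference fluorophore.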

[19] = qHTS assay to test for compound auto fluorescence at 535 nm (green) in HepG2 cell free culture (AID 720686)
[20] = qHTS assay to test for compound auto fluorescence at 460 nm (blue) in HepG2 cells (AID 720687)
Method in brief: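 HepG2 cells in MEM with 10% FBS, attached overnight at 37 C, were exposed to compound or DMSO for 1 hr at 37 C, 5% CO2. Blue fluorescence was read at 405/460 nm, with triamterene as reference fluorophore.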

[21] = qHTS assay to identify small molecule antagonists of the glucocorticoid receptor (GR) signaling pathway - cell viability counter screen (AID 720693); note: nearly all actives have a fitted effect of over 55% in size
[22] = qHTS assay for identifying genotoxic compounds that show differential cytotoxicity against isogenic chicken DT40 cell lines with known DNA damage response pathways - wild type cell line (AID 743012); note: nearly all actives have a fitted effect of over 60% in size; note: potency is the fitted concentration of half-maximal effect
Method in brief: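 Viability of DNA repair-proficient chicken DT40 cells was assessed by CellTiter-Glo luminescence following 40 h compound exposure at 37 C/5% CO2.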

[23] = qHTS assay for identifying genotoxic compounds that show differential cytotoxicity against isogenic chicken DT40 cell lines with known DNA damage response pathways - Rev3 mutant cell line (AID 743014); note: nearly all actives have a fitted effect of over 55% in size; note: potency is the fitted concentration of half-maximal effect
[24] = qHTS assay for identifying genotoxic compounds that show differential cytotoxicity against isogenic chicken DT40 cell lines with known DNA damage response pathways - Rad54/Ku70 mutant cell line (AID 743015); note: nearly all actives have a fitted effect of over 60% in size; note: potency is the fitted concentration of half-maximal effect
[25] = qHTS assay to identify small molecule antagonists of the androgen receptor (AR) signaling pathway - cell viability counter screen (AID 743033; note: nearly all actives have a fitted effect of over 45% in size)
[26] = qHTS assay to identify small molecule antagonists of the thyroid receptor (TR) signaling pathway - cell viability counter screen (AID 743064); note: nearly all actives have a fitted effect of over 50% in size
Method in brief: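 In rat pituitary GH3.TRE-Luc reporter cells co-exposed to compound and 1 nM T3 for 23.5 h, cytotoxicity was assessed with CellTiter-Fluor in the same wells, read by fluorescence.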

[27] = system: thyroid hormone receptor (rat, GH3 cells); experiment: qHTS assay to identify small molecule agonists of the thyroid receptor (TR) signaling pathway (AID 743066; calls by dose curve)
[28] = target: Estrogen receptor (Homo sapiens) (UniProt P03372); experiment: qHTS assay to identify small molecule antagonists of the estrogen receptor alpha (ER-alpha) signaling pathway (AID 743069; active = well fitted curve in the direction sought with a large enough effect in the signal ratio in the repeat runs, not every such curve was filed as active; inconclusive = weak or mixed curves, or effect the other way; inactive = no such curve, though single readings can be large or run the other way; the % refers to the signal ratio)
Sequence of Estrogen receptor (Homo sapiens) (P03372 whole entry, looked up): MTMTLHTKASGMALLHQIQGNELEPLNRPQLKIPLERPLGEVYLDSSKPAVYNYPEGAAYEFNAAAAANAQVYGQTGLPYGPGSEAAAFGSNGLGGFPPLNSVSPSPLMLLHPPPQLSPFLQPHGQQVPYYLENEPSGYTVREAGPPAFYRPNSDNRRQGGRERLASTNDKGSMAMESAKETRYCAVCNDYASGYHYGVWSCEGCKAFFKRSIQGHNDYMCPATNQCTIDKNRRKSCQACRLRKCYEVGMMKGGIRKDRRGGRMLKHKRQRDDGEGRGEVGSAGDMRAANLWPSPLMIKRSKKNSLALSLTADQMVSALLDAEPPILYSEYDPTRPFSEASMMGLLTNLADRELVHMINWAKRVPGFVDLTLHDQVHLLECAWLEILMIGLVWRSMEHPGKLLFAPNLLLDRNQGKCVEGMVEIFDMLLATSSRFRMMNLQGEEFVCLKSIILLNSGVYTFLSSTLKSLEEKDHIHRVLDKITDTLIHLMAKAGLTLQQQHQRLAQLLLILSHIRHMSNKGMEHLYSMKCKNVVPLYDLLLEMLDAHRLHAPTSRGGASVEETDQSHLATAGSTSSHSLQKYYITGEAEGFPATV
Method in brief: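 Beta-lactamase FRET fluorescence is read after 2 hr at room temperature with LiveBLAzer B/G substrate. Before that, ER-alpha-bla HEK293 cells sit 4 hr after plating, then receive compound plus 17beta-estradiol and incubate 18 hr at 37C.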

[29] = qHTS assay to identify small molecule antagonists of the estrogen receptor alpha (ER-alpha) signaling pathway - cell viability counter screen (AID 743074; calls by dose curve;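 note: HEK293 cells carrying ER-alpha-UAS-bla reporter stimulated with 17beta-estradiol; nearly all actives have a fitted effect of over 45% in size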)
[30] = target: Estrogen receptor (Homo sapiens) (UniProt P03372); experiment: qHTS assay to identify small molecule agonists of the estrogen receptor alpha (ER-alpha) signaling pathway (AID 743075; calls by dose curve;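 note: HEK293 GripTite cells with ER-alpha and UAS-driven beta-lactamase reporter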; note: potency is the fitted concentration of half-maximal effect)
[31] = target: Estrogen receptor (Homo sapiens) (UniProt P03372); experiment: qHTS assay to identify small molecule agonists of the estrogen receptor alpha (ER-alpha) signaling pathway using the BG1 cell line (AID 743079); note: potency is the fitted concentration of half-maximal effect; nearly all actives have a fitted effect of over 20% in size
[32] = qHTS assay to identify small molecule antagonists of the estrogen receptor alpha (ER-alpha) signaling pathway using the BG1 cell line (AID 743080; calls by dose curve;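 note: BG1 cells stimulated with 17beta-estradiol alongside compound; series mostly up to about 70 µM; nearly all actives have a fitted effect of over 25% in size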)
Method in brief: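 BG1Luc4E2, endogenous ER-alpha, 4xERE-luc; 5 d charcoal-stripped FBS, phenol red free; 24 h plating; cpd + 17beta-estradiol 21.5 h, 37 C/5% CO2; CellTiter-Fluor viability 30 min, then ONE-Glo luciferase 30 min RT.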

[33] = qHTS assay to identify small molecule antagonists of the estrogen receptor alpha (ER-alpha) signaling pathway using the BG1 cell line - cell viability counter screen (AID 743081);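 note: compound given together with 17beta-estradiol as the ER stimulus; series mostly up to about 70 µM; nearly all actives have a fitted effect of over 45% in size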
[34] = qHTS assay to identify aromatase inhibitors - cell viability counter screen (AID 743084)
[35] = qHTS assay to identify small molecule that activate the aryl hydrocarbon receptor (AhR) signaling pathway - cell viability counter screen (AID 743086);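 note: HepG2 liver cells carrying the AhR DRE luciferase reporter; series mostly up to about 70 µM; nearly all actives have a fitted effect of over 45% in size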
Method in brief: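 HepG2-AhR-luc (HG2L7.5c1) cells, 4000/well, treated 24 h at 37 C with compound; viability measured as CellTiter-Fluor fluorescence after 30 min in the same wells as the luciferase read.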

[36] = target: Peroxisome proliferator-activated receptor gamma (Homo sapiens) (UniProt P37231); experiment: qHTS assay to identify small molecule agonists of the peroxisome proliferator-activated receptor gamma (PPARg) signaling pathway (AID 743094; active = well fitted activation curve with a large enough effect in the signal ratio in the repeat runs, not every such curve was filed as active; inconclusive = weak or mixed curves, or effect the other way; inactive = no such curve, though single readings can be large or run the other way; the % refers to the signal ratio)
Sequence of Peroxisome proliferator-activated receptor gamma (Homo sapiens) (P37231 whole entry, looked up): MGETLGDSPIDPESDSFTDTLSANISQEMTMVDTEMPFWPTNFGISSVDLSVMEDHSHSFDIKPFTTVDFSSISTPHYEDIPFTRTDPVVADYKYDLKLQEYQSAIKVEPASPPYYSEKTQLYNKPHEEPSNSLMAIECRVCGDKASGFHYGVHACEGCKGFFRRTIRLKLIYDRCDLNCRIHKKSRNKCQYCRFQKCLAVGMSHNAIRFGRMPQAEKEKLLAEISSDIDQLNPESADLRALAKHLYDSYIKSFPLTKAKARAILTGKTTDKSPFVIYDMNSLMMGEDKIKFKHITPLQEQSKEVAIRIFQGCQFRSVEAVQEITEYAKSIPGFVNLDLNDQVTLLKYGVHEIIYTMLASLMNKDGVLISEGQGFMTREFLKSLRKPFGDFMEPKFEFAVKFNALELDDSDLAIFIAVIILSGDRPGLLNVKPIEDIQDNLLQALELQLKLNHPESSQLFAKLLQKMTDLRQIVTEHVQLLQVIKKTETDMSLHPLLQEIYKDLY
Method in brief: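 Agonism was assessed in a beta-lactamase reporter system, HEK293H cells with a stably integrated UAS-bla construct under PPARg control; the 17 h treatment at 37C preceded a 1 h room-temperature FRET substrate read.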

[37] = qHTS assay to test for compound auto fluorescence at 460 nm (blue) in HEK293 cell free culture (AID 720681)
Method in brief: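 Compounds were added to cell-free DMEM with 10% FBS and fluorescence read directly. The blue channel used 405 nm excitation and 460 nm emission, with triamterene as the reference fluorophore.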

[38] = target: Glucocorticoid receptor (Homo sapiens) (UniProt P04150); experiment: qHTS assay to identify small molecule antagonists of the glucocorticoid receptor (GR) signaling pathway (AID 720692; active = well fitted inhibition curve with a large enough effect in the signal ratio in the repeat runs, not every such curve was filed as active; inconclusive = weak or mixed curves, or effect the other way; inactive = no such curve, though single readings can be large or run the other way; the % refers to the signal ratio)
Sequence of Glucocorticoid receptor (Homo sapiens) (P04150 whole entry, looked up): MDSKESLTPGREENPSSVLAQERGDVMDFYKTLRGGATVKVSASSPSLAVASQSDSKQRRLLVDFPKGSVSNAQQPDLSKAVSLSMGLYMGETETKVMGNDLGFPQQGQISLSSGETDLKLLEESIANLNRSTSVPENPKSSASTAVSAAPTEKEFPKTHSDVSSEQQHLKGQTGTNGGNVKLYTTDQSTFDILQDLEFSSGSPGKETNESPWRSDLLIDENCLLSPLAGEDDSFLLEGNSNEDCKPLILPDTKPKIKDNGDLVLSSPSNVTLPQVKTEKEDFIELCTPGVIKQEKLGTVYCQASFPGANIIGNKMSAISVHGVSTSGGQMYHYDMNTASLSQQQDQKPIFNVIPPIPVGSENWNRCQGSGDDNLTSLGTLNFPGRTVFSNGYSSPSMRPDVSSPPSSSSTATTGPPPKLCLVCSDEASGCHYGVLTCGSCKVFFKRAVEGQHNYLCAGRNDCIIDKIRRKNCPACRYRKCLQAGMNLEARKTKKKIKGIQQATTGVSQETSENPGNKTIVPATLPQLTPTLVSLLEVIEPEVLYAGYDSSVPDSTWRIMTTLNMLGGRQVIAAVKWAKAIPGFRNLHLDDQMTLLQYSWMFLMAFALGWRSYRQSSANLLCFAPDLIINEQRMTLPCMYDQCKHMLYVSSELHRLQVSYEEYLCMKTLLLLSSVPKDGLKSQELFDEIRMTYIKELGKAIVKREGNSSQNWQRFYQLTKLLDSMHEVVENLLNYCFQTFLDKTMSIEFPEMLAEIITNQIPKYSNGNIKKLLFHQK
Method in brief: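 In a 1536-well cell format, compounds were added 4 h after seeding GR-bla HeLa cells, together with dexamethasone at 5 nM final; reporter activity was measured by FRET-substrate fluorescence following 18 h at 37 C.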

[39] = target: Androgen receptor (Homo sapiens) (UniProt P10275); experiment: qHTS assay to identify small molecule antagonists of the androgen receptor (AR) signaling pathway (AID 743035; active = well fitted inhibition curve with a large enough effect in the signal ratio in the repeat runs, not every such curve was filed as active; inconclusive = weak or mixed curves, or effect the other way; inactive = no such curve, though single readings can be large or run the other way; the % refers to the signal ratio; note: potency is the fitted concentration of half-maximal effect)
Sequence of Androgen receptor (Homo sapiens) (P10275 whole entry, looked up): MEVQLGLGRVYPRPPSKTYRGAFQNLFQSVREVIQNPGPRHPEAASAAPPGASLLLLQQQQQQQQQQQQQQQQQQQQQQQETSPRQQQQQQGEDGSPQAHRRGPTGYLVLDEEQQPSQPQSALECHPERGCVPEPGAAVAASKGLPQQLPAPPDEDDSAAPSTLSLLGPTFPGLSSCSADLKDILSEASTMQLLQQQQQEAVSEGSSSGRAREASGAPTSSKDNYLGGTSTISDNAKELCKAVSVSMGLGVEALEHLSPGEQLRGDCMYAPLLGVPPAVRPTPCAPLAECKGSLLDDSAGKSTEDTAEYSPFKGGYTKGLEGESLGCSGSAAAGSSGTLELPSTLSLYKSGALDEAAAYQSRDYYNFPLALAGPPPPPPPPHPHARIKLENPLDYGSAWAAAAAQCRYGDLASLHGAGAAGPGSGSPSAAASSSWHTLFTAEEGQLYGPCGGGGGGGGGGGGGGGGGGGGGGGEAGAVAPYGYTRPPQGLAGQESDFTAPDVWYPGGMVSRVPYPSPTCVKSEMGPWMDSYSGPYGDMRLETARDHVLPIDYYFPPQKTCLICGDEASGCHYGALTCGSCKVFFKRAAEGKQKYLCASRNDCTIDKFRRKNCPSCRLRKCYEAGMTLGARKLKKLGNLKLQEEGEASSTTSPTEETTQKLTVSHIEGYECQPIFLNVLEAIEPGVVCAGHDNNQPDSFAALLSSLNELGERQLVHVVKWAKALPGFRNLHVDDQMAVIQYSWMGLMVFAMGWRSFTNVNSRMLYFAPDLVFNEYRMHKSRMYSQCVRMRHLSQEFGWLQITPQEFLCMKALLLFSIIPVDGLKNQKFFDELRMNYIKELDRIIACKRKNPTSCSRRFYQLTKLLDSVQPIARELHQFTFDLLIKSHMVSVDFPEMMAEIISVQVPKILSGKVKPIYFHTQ
Method in brief: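 Reporter HEK293 cells were exposed to compounds and R1881 overnight (16 h, 37C); beta-lactamase activity was then quantified by FRET fluorescence.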

[40] = target: Androgen receptor (Homo sapiens) (UniProt P10275); experiment: qHTS assay to identify small molecule agonists of the androgen receptor (AR) signaling pathway using the MDA cell line (AID 743040; note: potency is the fitted concentration of half-maximal effect; nearly all actives have a fitted effect of over 20% in size)
Method in brief: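 Luciferase read-out, ONE-Glo, 30 min RT. Cells: MDA-kb2 AR-luc, MMTV promoter with AR and GR response elements. Compound exposure 16 h, 37C, 0% CO2, after 5 h pre-incubation. qHTS agonist mode.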

[41] = qHTS assay to identify small molecule antagonists of the androgen receptor (AR) signaling pathway using the MDA cell line - cell viability counter screen (AID 743041; note: nearly all actives have a fitted effect of over 45% in size)
Method in brief: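 Cytotoxicity counter screen: MDA-kb2 AR-luc cells, compound + R1881, 16 h, 37C, 0% CO2; CellTiter-Fluor added at 15.5 h, fluorescence read after 30 min.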

[42] = target: Androgen receptor (Homo sapiens) (UniProt P10275); experiment: qHTS assay to identify small molecule antagonists of the androgen receptor (AR) signaling pathway using the MDA cell line (AID 743042; note: nearly all actives have a fitted effect of over 55% in size)
Method in brief: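 MDA-kb2 breast carcinoma cells carrying MMTV-luciferase (AR/GR responsive) were co-treated with compounds and the agonist R1881 for 16 h at 37C. Inhibition read as ONE-Glo luminescence; CellTiter-Fluor fluorescence measured in parallel for cytotoxicity.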

Measured: Potency

Nc1ccc2c3c(cccc13)-c1ccccc1-2
inactive: Aromatase (Homo sapiens) | [2] | [3] | [4]
active: [1] 21.9 µM

CC(C)=CCN1CC[C@]2(C)c3cc(O)ccc3C[C@H]1[C@H]2C
active: [22] 24.3 µM | [23] 27.3 µM | [24] 27.3 µM | [31] 30.6 µM
not listed: [2] | [3] | [4] | [37] | [38] | [39] | [40] | [41] | [42]
inactive: all other assays above

C[C@]12CC[C@@H]3c4ccc(OC(=O)N(CCCl)CCCl)cc4CC[C@H]3[C@@H]1CC[C@@H]2OP(=O)(O)O
active: [5] 7.5 µM and 29.8 µM | [39] 10.7 µM and 19 µM | [40] 5.31 µM and 10.6 µM | [30] 21.3 nM [inconclusive] and 16.9 nM [inconclusive] | [31] 4.7 nM and 16.8 nM
not listed: [2] | [3] | [4] | [7] | [10] | [20] | [26] | [27] | [28]
inactive: all other assays above
